FMDV antiviral: High Throughput Screening for Foot and Mouth Disease Virus Antivirals; FMDV antiviral cell-based qHTS; Potency, µM (highest dose often 57.9 µM), for inactives: at the highest dose activity change, negative = inhibition, usual class: inhibitors; 410,000 compounds, 1.2% hits; AID 1159524, 2015; calls by dose curve; tested in HEK293T cells; further: read-out not given here; potency means the concentration at half of the fitted maximal effect; on the % scale 0 is the no-effect control and ±100 the full control effect; nearly all actives have a fitted effect of over 45% in size
Marburg entry inh: qHTS for inhibitors of binding or entry into cells for Marburg Virus; Marburg virus pseudotyped entry inhibition, cell reporter; Potency, µM (doses to about 37.8 µM), for the others: top-dose activity change, negative = inhibition, usual class: inhibitors; 300,000 compounds, 1.8% hits; calls by dose curve; tested in HEK293 cells; further: potency means the concentration at half of the fitted maximal effect; on the % scale 0 is the no-effect control and ±100 the full control effect
HCV inh: qHTS Assay for Inhibitors of Hepatitis C Virus (HCV); Huh7.5.1 HCVcc-Cre infection, luciferase reporter, 44 h; Potency, µM (highest dose often 41.8 µM), for inactives: at the top dose activity change, negative = inhibition, hits mostly inhibitors; 340,000 compounds, 3.4% hits; AID 651820, 2012; active means well fitted inhibition curve with a large enough effect; inconclusive means small, poorly fitted or top-dose-only effect, or another doubt; inactive means no such curve, though single readings can be large or run the other way; further: potency means the concentration at half of the fitted maximal effect; on the % scale 0 is the no-effect control and ±100 the full control effect
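Infectious HCVcc-Cre (~0.5 moi) was added to cells just after compound, with cells seeded 4 h earlier at 1,000 per well. Luciferase activity after 44 h culture reported infection; substrate was incubated 15 min at room temperature before reading.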
HCMV inh: qHTS Assay for inhibitors of the human cytomegalovirus (HCMV) | HFF cells, HCMV-luciferase reporter, 72 h; active compounds read low | activity change, negative = inhibition, % at 57.5 µM | 410,000 compounds, 4.5% hits; in the data active means activity change below about -60%; inconclusive means no clear call, values can overlap the other calls; inactive means above about -39%; further: on the % scale 0 is the no-effect control and ±100 the full control effect
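Compounds were evaluated in HFFs infected with an HCMV luciferase reporter virus (MOI 1 PFU/cell). Luciferase in lysates collected 72 h post infection served as the replication measure.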
SARS PLpro yeast: qHTS of Yeast-based Assay for SARS-CoV PLP | Potency, µM (titrated, usually from 32.9 µM), for inactives: at the highest dose activity, positive = growth rescue, most hits filed as activators | AID 485353, 2010 | S. cerevisiae expressing SARS-CoV PLpro, growth rescue | 330,000 compounds, 0.19% hits; calls by dose curve; further: potency means the concentration at half of the fitted maximal effect; 0% is about no effect; nearly all actives have a fitted effect of over 55% in size
Lassa entry inh: qHTS for Inhibitors of binding or entry into cells for Lassa Virus | Potency, µM (titrated, usually from 37.9 µM), for inactives: top-dose activity change, negative = inhibition, hits mostly inhibitors | 300,000 compounds, 1.2% hits | Lassa virus pseudotype entry inhibition, cell reporter | AID 540256, 2011; calls by dose curve; tested in HEK293 cells; further: potency means the concentration at half of the fitted maximal effect; on the % scale 0 is the no-effect control and ±100 the full control effect; nearly all actives have a fitted effect of over 50% in size
* marks the source's active call; other numbers are inactive results; u = inconclusive; x = no result shown; [ ] = dose if it differs, or a comment. Only some compounds are listed: those with a hit (about 8% of all), similar ones and a draw of the others.

SMILES | FMDV antiviral | Marburg entry inh | HCV inh | HCMV inh | SARS PLpro yeast | Lassa entry inh
COc1ccc(NS(=O)(=O)c2ccc3oc(SC(C)C(N)=O)nc3c2)cc1 (centres undefined) | -23% | u | 10µM* | x | 0% | u
O=C1NC(=O)N(Cc2ccco2)C(=O)/C1=C/c1ccc(-c2cccc([N+](=O)[O-])c2)o1 | 32µM* | -12% | 6% | x | -14% | 0%
Cc1ccc(-c2csc3nc(-c4ccncc4)[nH]c(=O)c23)cc1 | -26% | x | 5.6µM* | 20 | 1% | x
Cc1cc2nc(-c3ccc(NC(=O)c4ccc(OCC(C)C)cc4)cc3)oc2cc1C | 6% | x | x | 15 | x | 14%[46.1 µM]
O=C(Cn1c(-c2cccs2)cc2cc(Cl)ccc21)N1CCN(c2ccccc2F)CC1 | 8% | x | x | -13 | x | u
CCOC(=O)/C(C#N)=C1/C=C(C)NC(c2ccccc2O)=N1 | u | u | u | -103* | -8% | u
CCN1CCc2c(sc(NC(=O)c3ccc(S(=O)(=O)N(CC)c4ccccc4)cc3)c2C(N)=O)C1 | 25µM* | u | u | -32 | -1% | u
OC(CN1CCN(c2ncc(C(F)(F)F)cc2Cl)CC1)c1ccccc1 (centres undefined) | -24% | x | -25% | u | -3% | x
COc1ccc(NC(=O)NCCn2nnc3cc(S(=O)(=O)N(C)C)ccc32)cc1 | 2% | x | x | 6 | x | -19%[46.1 µM]
CC(=O)n1c(-c2ccccc2)c(CO)c2ccccc21 | -27% | x | -25% | -17 | -17% | x
O=c1c2ccccc2cnn1-c1nc2ccccc2[nH]1 | 1.8µM* | 0.29µM* | 9% | -92* | -29% | 0.33µM*
COc1ccc(C2c3[nH]c4ccccc4c3CCN2CCCn2cccn2)c(C)c1C (centres undefined) | u | u | u | 9 | -1% | -21%
COc1ccc(/C=C2/C(=O)ON=C2c2ccccc2)cc1OC | 22µM* | 2%[46.1 µM] | -2% | 83 | 5% | -5%
COc1ccc(C2(c3ccc(OC)cc3)NC(=O)N(CC(=O)NC3(C#N)CCCC3)C2=O)cc1 | -25% | 0% | -12% | -16 | 0% | -9%
N#Cc1cnn(-c2ccccc2)c1N | x | 11% | u | -30 | -3% | u
COc1cccc(/C=C2/CCC(CN(C)C)C2=O)c1 (centres undefined) | 25µM* | 11µM* | u | -87* | x | 13µM*
CC1CN(S(=O)(=O)c2cc(C(=O)NCCCN3CCCC3=O)ccc2Cl)CC(C)O1 (centres undefined) | u | 2.2µM* | -2% | -8 | -5% | 2%
COc1ccc(C2=Nc3ccccc3C2(O)CCN2C(=O)c3ccccc3C2=O)cc1 (centres undefined) | 11% | -1% | 0.89µM* | 19 | x | x
Cc1nc(-c2cccnc2)sc1CCNS(=O)(=O)c1ccc(F)cc1 | 13% | x | x | -13 | x | 5%[46.1 µM]
CSc1ccc(CCNC(=O)C2CCN(c3ncnc4c3nc3n4CCCCC3)CC2)cc1 | -1% | x | x | -26 | x | 2%[46.1 µM]
COC(=O)c1ccccc1NC(=O)CCCS(=O)(=O)c1nc(-c2ccccc2OC)cc(C(F)(F)F)n1 | -15% | -1%[46.1 µM] | x | 11 | x | 5%[46.1 µM]
Cn1cc(/C=N/n2cnc3scc(-c4ccc(Cl)cc4)c3c2=O)c2ccccc21 | -24% | u | 5.6µM* | u | 6% | u
COc1ccc(S(=O)(=O)N2CCOCC2)cc1N(C)S(=O)(=O)c1ccc(C)cc1 | -15% | -18% | 6% | u | -3% | -14%
CCN(CC)C(=O)c1sc2nc(-c3cccs3)cc(-c3cccs3)c2c1N | -12% | -2% | -26% | -64* | -2% | x
COC(=O)N1C(C=Cc2ccc3c(c2)OCO3)=Cc2ccccc2C1CC(C)=O (centres undefined) | x | -12%[14.2 µM] | x | x | x | u
SMILES | FMDV antiviral | Marburg entry inh | HCV inh | HCMV inh | SARS PLpro yeast | Lassa entry inh
Cc1cc(=O)oc2c(C)c(OCC(=O)N3CCN(c4ccc(F)cc4)CC3)ccc12 | -5% | u | u | -17 | 1% | 2%[46.1 µM]
CCOc1ccc(NS(=O)(=O)c2c(C)nc3sccn3c2=O)cc1 | -13% | x | 0% | -100* | -8% | x
Cc1ccc(NC(=O)Cn2ncn3c(cc4ccccc43)c2=O)cc1C | 6% | 13µM* | x | 7 | x | x
COc1ccc(N2CCN(c3ncnc4c3cnn4-c3ccc(C)c(Cl)c3)CC2)cc1 | -1% | x | x | -39 | x | 20%[46.1 µM]
O=Cc1c(SCCO)nc2ccccn2c1=O | -13% | x | 8% | 34 | 0% | x
COc1cc2nc(N3CCN(c4cc(C)ccc4C)CC3)nc(N)c2cc1OC | 25µM* | 4.5µM* | 7.1µM* | -98* | -4% | u
COc1ccc(C2=NC(C)(C)Cc3cc(OC)c(OC)cc32)cc1OC | -10% | x | -3% | -1 | -6% | x
COc1cccc(/C=C2\SC(=S)N(CCC(=O)Nc3ccc(O)cc3)C2=O)c1 | 38% | x | u | 32 | -6% | x
CCCCOc1ccc(Cn2c(=O)sc3ccccc32)cc1OC | 3% | 10%[46.1 µM] | x | 12 | x | -21%[46.1 µM]
COc1ccc(-c2nc3ccccc3o2)cc1NC(=O)COc1ccc(C(C)(C)C)cc1 | 4% | x | x | 96 | x | 14%[46.1 µM]
Cc1ccc2nc(/C(C#N)=C/c3ccc(-c4ccc(F)cc4F)o3)[nH]c2c1 | -22% | x | x | -22 | x | -14%[46.1 µM]
COc1cccc(/C=C2\SC(=S)N(CCC(=O)NCCc3ccc(O)cc3)C2=O)c1 | 0% | u | u | -100* | 0% | u
CCN(C(=O)c1cc2c(Cl)nc3ccc(C)cc3c2s1)c1cc(OC)ccc1OC | u | 4%[46.1 µM] | x | -36 | x | u
O=C(NCCCN1CCCCC1)c1ccc2c(=O)n(CCc3ccccc3)c(=O)[nH]c2c1 | 8% | u | 6.3µM* | -2 | -8% | -27%
COC(=O)/C=c1\s/c(=C(/C#N)C(=O)N2CCOCC2)n(-c2ccccc2)c1=O | x | -9% | x | x | x | x
Cc1ccc(-c2nnc(Nc3cccc(Br)c3)c3ccccc23)cc1S(=O)(=O)N1CCCCC1 | -1% | x | x | -8 | x | -23%[46.1 µM]
Cc1ccc(NC(=O)C(NS(=O)(=O)c2ccc3c(c2)CCC(=O)N3)c2ccccc2)cc1C (centres undefined) | 44% | -2%[46.1 µM] | x | 55 | x | -14%[46.1 µM]
Cc1ccc(-c2csc(NC(=S)NC(=O)/C=C/c3ccco3)n2)cc1 | 15% | u | 13µM* | -37 | -4% | u
Cc1ccc(CCNC(=O)c2cn(C)c3ccc(S(=O)(=O)N(C)C4CCCCC4)cc3c2=O)cc1 | 11% | 0%[46.1 µM] | x | -7 | x | 25%[46.1 µM]
C/C(CCc1ccc2c(c1)OCO2)=N\NC(=S)NC(C)C | 0% | x | -7% | -36 | 19% | x
COc1ccc(CCC(=O)Nc2cc3c4c(c2)CC(=O)N4CCC3)cc1 | -11% | -5% | u | -22 | 3% | -5%[46.1 µM]
CCCCOc1ccc(S(=O)(=O)NCc2csc(C)n2)cc1 | x | -27% | u | -67* | 0% | -4%
